Here are results for 6 molecules from PubChem BioAssay (EPA / NIEHS).

SMILES strings stand for the structures. Values joined by “and” are separate entries in the source; they are usually repeats but may differ in a detail not shown here. Identical values can stand only once. The source holds several records for some structures; these can differ, active in one and inactive in another. Active and inactive are the calls of the source. The calls were made as follows: active = hit-call score of the fitted dose curve at least 0.9, where 1 is the maximum; inactive = score below 0.9.

Read-out in test [1]: Urokinase-type plasminogen activator receptor (uPAR), PLAUR (gene 5329)
The test can be described thus: BSK_4H_uPAR: BioMAP Diversity Plus: 4H Assay for Urokinase-type plasminogen activator receptor (uPAR) Biomarker Activity (AID 2283030). Conditions: primary human endothelial cells (HUVEC); actives raise or lower the signal. Summed up:
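Endpoint derived via bidirectional curve fitting against DMSO baseline; readout was ELISA detection of uPAR on umbilical vein endothelial cells at 24 h post-treatment, with SRB-stained parallel cultures assessing cytotoxicity.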

Read-out in test [2]: Vascular endothelial growth factor receptor 2 (Homo sapiens) (UniProt P35968)
Put plainly: BSK_4H_VEGFRII: BioMAP Diversity Plus: 4H Assay for Vascular endothelial growth factor receptor 2 (VEGFR2) Biomarker Activity (AID 2283031).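 As to AC50: cell-surface VEGFR2 protein level quantified by ELISA.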 The conditions noted are these: primary human endothelial cells (HUVEC); actives raise or lower the signal. An outline of the steps:
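In this multiplexed HUVEC system, biomarker ELISA was performed after 24 h chemical exposure. Parallel SRB staining (TCA fixation, 560 nm) tracked cytotoxicity; DMSO served as baseline.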

Read-out in test [3]: Human Leukocyte Antigen - DR isotype (HLADR), HLA-DRA (gene 3122)
Put plainly: BSK_BE3C_HLADR: BioMAP Diversity Plus: BE3C Assay for Human Leukocyte Antigen - DR isotype (HLADR) Biomarker Activity (AID 2283032). Conditions: primary human bronchial epithelial cells; actives raise or lower the signal. Summed up: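 ELISA read-out of HLA-DR on human lung bronchial epithelial primary cells, measured 24 h post-dosing. Both increases and decreases were scored relative to DMSO vehicle.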

Read-out in test [4]: Vascular cell adhesion molecule 1 (VCAM1), VCAM1 (gene 7412)
Put plainly: BSK_4H_VCAM1: BioMAP Diversity Plus: 4H Assay for Vascular cell adhesion molecule 1 (VCAM1) Biomarker Activity (AID 2283033).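 As to outcome: cell-surface VCAM-1 protein measured by ELISA.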 Conditions: primary human endothelial cells (HUVEC); actives raise or lower the signal. Summed up: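 ELISA read-out of VCAM-1 on human umbilical vein endothelium 24 hours after chemical dosing; gain or loss of signal was fitted relative to DMSO, with sulforhodamine B staining of parallel cultures flagging overt cytotoxicity.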

Read-out in test [5]: Interferon-gamma inducible Protein 10 (IP10), CXCL10 (gene 3627)
The test can be described thus: BSK_BE3C_IP10: BioMAP Diversity Plus: BE3C Assay for Interferon-gamma inducible Protein 10 (IP10) Biomarker Activity (AID 2283034). The conditions noted are these: primary human bronchial epithelial cells; actives raise or lower the signal. An outline of the steps:
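Chemical is dosed onto human lung bronchial epithelial primary cells, cultures are incubated 24 h, and IP-10 is then quantified by ELISA. Gain or loss of signal is fitted in both directions relative to DMSO.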

Read-out in test [6]: Monokine induced gamma interferon (MIG), CXCL9 (gene 4283)
Put plainly: BSK_BE3C_MIG: BioMAP Diversity Plus: BE3C Assay for Monokine induced gamma interferon (MIG) Biomarker Activity (AID 2283035).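 As to outcome: MIG protein measured by ELISA in BE3C cultures after 24 h of dosing.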 The conditions noted are these: primary human bronchial epithelial cells; actives raise or lower the signal. An outline of the steps:
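MIG level was determined by ELISA after 24 h chemical treatment of primary human bronchial epithelial cells. Values were fitted bidirectionally with DMSO as the negative control and activity baseline.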

Read-out in test [7]: Transforming growth factor beta 1 (TGFb1), TGFB1 (gene 7040)
Put plainly: BSK_BE3C_TGFb1: BioMAP Diversity Plus: BE3C Assay for Transforming growth factor beta 1 (TGFb1) Biomarker Activity (AID 2283036;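 as to outcome: TGF-b1 protein level measured by ELISA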). Conditions: primary human bronchial epithelial cells; actives raise or lower the signal. Summed up: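 Primary human lung bronchial epithelial cells; compound exposure 24 h; TGF-b1 by ELISA; bidirectional fit, DMSO baseline. Parallel SRB total-protein staining for cytotoxicity.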

Read-out in test [8]: Plasminogen activator inhibitor-1 (PAI1), SERPINE1 (gene 5054)
Put plainly: BSK_BE3C_PAI1: BioMAP Diversity Plus: BE3C Assay for Plasminogen activator inhibitor-1 (PAI1) Biomarker Activity (AID 2283037). The conditions noted are these: primary human bronchial epithelial cells; actives raise or lower the signal. Summed up: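 Primary human lung bronchial epithelial cells; chemical dosing; 24 h; PAI-1 measured by ELISA; bidirectional fit referenced to DMSO as negative control.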

Read-out in test [9]: urokinase plasminogen activator (uPA), PLAU (gene 5328)
Put plainly: BSK_BE3C_uPA: BioMAP Diversity Plus: BE3C Assay for urokinase plasminogen activator (uPA) Biomarker Activity (AID 2283038).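 Also: uPA protein level quantified by ELISA in cell cultures; uPA read one day after compound addition.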 The conditions noted are these: primary human bronchial epithelial cells; actives raise or lower the signal. Summed up: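 Using confluent primary human lung bronchial epithelial cultures, we dosed chemicals, waited 24 h, then ran a uPA ELISA, fitting bidirectionally against DMSO.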

Read-out in test [10]: Urokinase-type plasminogen activator receptor (uPAR), PLAUR (gene 5329)
Put plainly: BSK_BE3C_uPAR: BioMAP Diversity Plus: BE3C Assay for Urokinase-type plasminogen activator receptor (uPAR) Biomarker Activity (AID 2283039).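 As to outcome: uPAR protein level measured by ELISA on the cells; cells exposed to compound for one day before measurement.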 The conditions noted are these: primary human bronchial epithelial cells; actives raise or lower the signal. Summed up: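 Human bronchial epithelial primary cells; chemical exposure 24 h; uPAR by ELISA; bidirectional fit vs DMSO control.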

Read-out in test [11]: Interleukin-6 (IL6), IL6 (gene 3569)
The test can be described thus: BSK_CASM3C_IL6: BioMAP Diversity Plus: CASM3C Assay for Interleukin-6 (IL6) Biomarker Activity for (AID 2283040). The conditions noted are these: primary human coronary artery smooth muscle cells; actives raise or lower the signal.

Read-out in test [12]: Tissue plasminogen activator (tPA), PLAT (gene 5327)
The test can be described thus: BSK_BE3C_tPA: BioMAP Diversity Plus: BE3C Assay for Tissue plasminogen activator (tPA) Biomarker Activity (AID 2283041).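 Also: tPA level quantified by ELISA one day after compound addition.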 Conditions: primary human bronchial epithelial cells; actives raise or lower the signal. Summed up: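 Primary human lung bronchial epithelial cultures receive test chemical; after 24 h, tPA is quantified by ELISA, and gain or loss of signal is fitted bidirectionally relative to DMSO baseline.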

Read-out in test [13]: Interleukin-8 (IL8), CXCL8 (gene 3576)
The test can be described thus: BSK_CASM3C_IL8: BioMAP Diversity Plus: CASM3C Assay for Interleukin-8 (IL8) Biomarker Activity (AID 2283042).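 Also: IL-8 protein level quantified by ELISA.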 Conditions: primary human coronary artery smooth muscle cells; actives raise or lower the signal.

Read-out in test [14]: Human Leukocyte Antigen - DR isotype (HLADR), HLA-DRA (gene 3122)
The test can be described thus: BSK_CASM3C_HLADR: BioMAP Diversity Plus: CASM3C Assay for Human Leukocyte Antigen - DR isotype (HLADR) Biomarker Activity (AID 2283043).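 Also: cell-surface HLA-DR protein level quantified by ELISA.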 The conditions noted are these: primary human coronary artery smooth muscle cells; actives raise or lower the signal.

Read-out in test [15]: Macrophage colony-stimulating factor (MCSF), CSF1 (gene 1435)
Put plainly: BSK_CASM3C_MCSF: BioMAP Diversity Plus: CASM3C Assay for Macrophage colony-stimulating factor (MCSF) Biomarker Activity (AID 2283044).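 Also: M-CSF protein amount quantified by ELISA after 24 h exposure.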 Conditions: primary human coronary artery smooth muscle cells; actives raise or lower the signal.

Read-out in test [16]: Low-density lipoprotein receptor (LDLR), LDLR (gene 3949)
The test can be described thus: BSK_CASM3C_LDLR: BioMAP Diversity Plus: CASM3C Assay for Low-density lipoprotein receptor (LDLR) Biomarker Activity (AID 2283045).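 Also: LDLR protein level on the cell surface quantified by ELISA.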 The conditions noted are these: primary human coronary artery smooth muscle cells; actives raise or lower the signal.

Read-out in test [17]: Monocyte Chemoattractant Protein-1 (MCP1), CCL2 (gene 6347)
The test can be described thus: BSK_CASM3C_MCP1: BioMAP Diversity Plus: CASM3C Assay for Monocyte Chemoattractant Protein-1 (MCP1) Biomarker Activity (AID 2283046).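 Also: MCP-1 level quantified by ELISA 24 h after dosing.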 The conditions noted are these: primary human coronary artery smooth muscle cells; actives raise or lower the signal.

A short description of test [18]: BSK_CASM3C_Proliferation: Cell Proliferation Assessment in the BioMAP Diversity Plus: CASM3C Assay (AID 2283047).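 Also: sulforhodamine B total protein stain as relative cell number at 560 nm; sub-confluent cells exposed 48 h before staining; fitted both ways against DMSO so gain or loss of cell number.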 Conditions: primary human coronary artery smooth muscle cells.
Read-out in test [19]: Monokine induced gamma interferon (MIG), CXCL9 (gene 4283)
Put plainly: BSK_CASM3C_MIG: BioMAP Diversity Plus: CASM3C Assay for Monokine induced gamma interferon (MIG) Biomarker Activity (AID 2283048).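 Also: MIG protein level measured by ELISA.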 The conditions noted are these: primary human coronary artery smooth muscle cells; actives raise or lower the signal.

Read-out in test [20]: serum amyloid A (SAA), SAA1 (gene 6288)
Put plainly: BSK_CASM3C_SAA: BioMAP Diversity Plus: CASM3C Assay for serum amyloid A (SAA) Biomarker Activity (AID 2283049).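 Also: SAA protein level quantified by ELISA.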 The conditions noted are these: primary human coronary artery smooth muscle cells; actives raise or lower the signal.

For `CC(Cc1ccc(OCC(=O)O)cc1)NCC(O)c1csc(C(F)(F)F)n1` (stereo not given), the result in [1], in test [2], in test [3], in [4], in test [5] and in test [6] was inactive. The result in test [7], in test [8], in [9], in [10], in test [11] and in test [12] was inactive. The outcome in test [13], in [14], in test [15], in test [16], in test [17] and in test [18] was inactive. Besides, the outcome in [19] and in test [20] was inactive.
As to `N#Cc1c(-c2ccc(Cl)cc2)[nH]c(C(F)(F)F)c1Br`, the AC50 in [1] is 130 nM (active); in [2], 0.016 µM (active); in test [3], 4.08 µM (active); in test [4], 1.69 µM (active); in [5] it was 4.45 µM (active); in [6] it was 25.4 µM (active). In addition, the AC50 is 0.0307 µM (active) in test [7]; 0.656 µM (active) in test [10]; 1.18 µM (active) in test [11]; 0.277 µM (active) in [13]; 0.36 µM (active) in test [14]; 20 µM (active) in [15]. The AC50 in [16] is 20 µM (active); in [17] it was 0.0939 µM (active); in [18], 779 nM (active); in test [19], 11.5 µM (active); in test [20], 6.57 µM (active). Moreover, the result in test [8], in test [9] and in test [12] was inactive.
With `OCC(F)(F)OC(F)(F)C(F)(F)OC(F)(F)C(F)(F)OC(F)(F)F`, the AC50 in test [1] was 50.3 µM (active) and 44.6 µM (active); in [2], 42.9 µM (active); in [14], 48.6 µM (active); in test [15] it was 17.5 µM (active); in test [17], 47.3 µM (active); in test [18], 18.7 µM (active) and 28.5 µM (active). Moreover, the values for the AC50 in test [19] and in test [20] were 30 µM (active) and 35 µM (active), respectively. For the same molecule, the result in test [2], in [3], in test [4], in test [5], in test [6] and in test [8] was inactive. The result in [9], in test [10], in [11], in test [12], in test [13] and in [14] was inactive. Besides, the outcome in test [15], in test [16], in test [17], in test [19] and in test [20] was inactive.
Regarding `COP(N)(=S)OC`, the result in [1], in test [2], in [3], in test [4], in [5] and in test [6] was inactive. The outcome in [7], in test [8], in test [9], in test [10], in [11] and in [12] was inactive. Also, the outcome in test [13], in test [14], in test [15], in test [16], in test [17] and in test [18] was inactive. Besides, the result in test [19] and in [20] was inactive.
Consider `CCCCN(CCCC)SN(C)C(=O)Oc1cccc2c1OC(C)(C)C2`, for which the concentration at half-maximal activity (AC50) is 37100 nM (active) in test [1]; 31 µM (active) in [2]; 30.4 µM (active) in test [4]; 29.1 µM (active) in test [14]; 11.4 µM (active) in [15]; 36.6 µM (active) in test [16]. Besides, the values for the AC50 in test [18] and in test [20] were 27100 nM (active) and 31.3 µM (active), respectively. For the same molecule, the result in [3], in [5], in test [6], in [7], in test [8] and in test [9] was inactive. Further, the outcome in test [10], in test [11], in test [12], in [13], in test [17] and in [19] was inactive.
As for `ClC(Cl)c1ccccc1`, the outcome in test [1], in test [2], in test [3], in test [4], in [5] and in test [6] was inactive. Besides, the result in [7], in [8], in test [9], in [10], in test [11] and in [12] was inactive. The outcome in test [13], in test [14], in test [15], in [16], in test [17] and in test [18] was inactive. The result in test [19] and in [20] was inactive.
